This note sets out measurements from the supplement of paper PMC9254222.

This assay deals with HEK293T (UBE3A T485A transfected, BAR Wnt reporter). Description: Renilla luciferase signal (cell health) relative to plate median (fold (linear ratio)); higher = higher Renilla signal. Conditions: 24 h. The procedure, abridged:
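Using Fugene 6, HEK293T cells in white 384-well plates (4500 cells/well; DMEM, 10% FBS, 37°C, 5% CO2) were transfected with a BAR firefly luciferase Wnt reporter, TK-Renilla and an expression plasmid. After four hours, robots dosed the chemicals at 0.01–100 uM, and a Dual-Glo luciferase readout followed 24 h later. Per-plate median-centred firefly/Renilla ratios gave Wnt activity, while per-plate median-centred raw Renilla signals gave cell health. Four biological replicates were averaged.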

In all, about 1,100 compounds were measured (“Renilla luciferase signal (cell health) relative to plate median”: median about 0.97, highest 2% from about 1.6 on). What follows is part of a selection rich in the highest values, with near analogues and random picks from the rest.

As to `CNCc1ccc(NC(=O)c2c[nH]c3c2C(=O)CCC3)cc1`, the Renilla luciferase signal (concentration: 0.1 uM) stood at 0.616, the Renilla luciferase signal (concentration: 1 uM) came to 0.8, the Renilla luciferase signal (concentration: 10 uM) is 0.437 and the Renilla luciferase signal (concentration: 100 uM) turned out to be 0.144.

Take `CCOc1ccc2[nH]cc(C(=O)NCc3ccccc3)c(=O)c2n1`: the Renilla luciferase signal runs as follows: (concentration: 0.1 uM) 1.05; (concentration: 1 uM) 1.12; (concentration: 10 uM) 1.22; (concentration: 100 uM) 0.85.

Consider `OC12N=C(c3ccccc3)SC1Cc1cc(Cl)ccc12` (stereo not drawn), for which the Renilla luciferase signal is, setting by setting: (concentration: 0.1 uM) 1.14; (concentration: 1 uM) 1.13; (concentration: 10 uM) 1.03; (concentration: 100 uM) 0.714.

For the compound `Sc1nc2ccccc2s1` [2-Mercaptobenzothiazole], the Renilla luciferase signal was determined as 0.981 (concentration: 0.1 uM), 0.791 (concentration: 1 uM), 0.768 (concentration: 10 uM) and 0.92 (concentration: 100 uM).

For the compound `COc1cc(C=O)ccc1O` [4-Hydroxy-3-methoxybenzaldehyde], the Renilla luciferase signal (concentration: 0.1 uM) stood at 0.805, the Renilla luciferase signal (concentration: 1 uM) stood at 0.833, the Renilla luciferase signal (concentration: 10 uM) turned out to be 0.848 and the Renilla luciferase signal (concentration: 100 uM) was 0.902.

For the compound `CCN(CC)C(=O)c1cccc(C)c1`, the Renilla luciferase signal is, setting by setting: (concentration: 0.01 uM) 0.895; (concentration: 0.1 uM) 0.897; (concentration: 1 uM) 0.949; (concentration: 10 uM) 0.847; (concentration: 100 uM) 1.79.

For the compound `COC(=O)CCCCC(=O)OC` [Dimethyl adipate], the Renilla luciferase signal came to 0.854 (concentration: 0.1 uM), 0.917 (concentration: 1 uM), 0.874 (concentration: 10 uM) and 1.11 (concentration: 100 uM).

In the case of `CC(=O)CC(c1ccccc1)c1c(O)c2ccccc2oc1=O` (stereo not drawn) [Warfarin], the Renilla luciferase signal runs as follows: (concentration: 0.1 uM) 1.16; (concentration: 1 uM) 0.923; (concentration: 10 uM) 0.762; (concentration: 100 uM) 1.24.

As for `O=[N+]([O-])c1ccc([O-])cc1.[Na+]` [Sodium 4-nitrophenolate], the Renilla luciferase signal was 0.98 (concentration: 0.1 uM), 0.86 (concentration: 1 uM), 0.924 (concentration: 10 uM) and 0.669 (concentration: 100 uM).

On to `CCCC(CCC)C(=O)O` [Valproic acid], for which the Renilla luciferase signal is, setting by setting: (concentration: 0.01 uM) 0.788; (concentration: 0.1 uM) 0.847; (concentration: 1 uM) 0.87; (concentration: 10 uM) 0.883; (concentration: 100 uM) 1.56.

Take `CCCCCCCCCCCCCCCCOS(=O)(=O)[O-].[Na+]` [Sodium hexyldecyl sulfate]: the Renilla luciferase signal by setting is: (concentration: 0.1 uM) 1.11; (concentration: 1 uM) 1.05; (concentration: 10 uM) 1.11; (concentration: 100 uM) 0.434.

Regarding `CC(C)c1cccc(C(C)C)c1` [1,3-Diisopropylbenzene], the Renilla luciferase signal (concentration: 0.1 uM) was 1.12, the Renilla luciferase signal (concentration: 1 uM) worked out at 1.28, the Renilla luciferase signal (concentration: 10 uM) was 1.17 and the Renilla luciferase signal (concentration: 100 uM) stood at 1.7.

Consider `COc1ccc2c(c1)c(CC(=O)O)c(C)n2C(=O)c1ccc(Cl)cc1` [Indomethacin], for which the Renilla luciferase signal is, setting by setting: (concentration: 0.1 uM) 1.09; (concentration: 1 uM) 1.15; (concentration: 10 uM) 1.17; (concentration: 100 uM) 0.248.

Regarding `O=C(O)c1ccccc1C(c1ccc(O)cc1)c1ccc(O)cc1` [Phenolphthalin], the Renilla luciferase signal is, setting by setting: (concentration: 0.1 uM) 1.11; (concentration: 1 uM) 1.1; (concentration: 10 uM) 0.958; (concentration: 100 uM) 0.886.

With `Cc1ccc(C(C)C)cc1` [p-Cymene], the Renilla luciferase signal runs as follows: (concentration: 0.1 uM) 1.03; (concentration: 1 uM) 0.949; (concentration: 10 uM) 1.11; (concentration: 100 uM) 1.51.

`[Cl-].[Li+]`: the Renilla luciferase signal by setting is: (concentration: 0.01 uM) 0.945; (concentration: 0.1 uM) 1.03; (concentration: 1 uM) 0.97; (concentration: 10 uM) 0.953; (concentration: 100 uM) 1.14.

Take `COc1cc(C(C)C)c2c(c1)S(=O)(=O)N(COc1cc(=O)n3cccc(OCCN4CCCCC4)c3n1)C2=O`: the Renilla luciferase signal stood at 1.26 (concentration: 0.1 uM), 1.3 (concentration: 1 uM), 1.21 (concentration: 10 uM) and 0.497 (concentration: 100 uM).

With `[Cl-].[K+]`, the Renilla luciferase signal was determined as 1.13 (concentration: 0.01 uM); 0.999 (concentration: 0.1 uM); 1.06 (concentration: 1 uM); 1.02 (concentration: 10 uM); 1.88 (concentration: 100 uM).

`CN(C)C(=O)C1(N2CCCCC2)CCN(CC[C@@]2(c3ccc(Cl)c(Cl)c3)CN(C(=O)c3ccccc3)CCO2)CC1`: the Renilla luciferase signal by setting is: (concentration: 0.1 uM) 0.903; (concentration: 1 uM) 0.888; (concentration: 10 uM) 0.664; (concentration: 100 uM) 0.0169.

For the compound `Cc1c(C)c2c(c(C)c1O)CCC(C)(COc1ccc(CC3SC(=O)NC3=O)cc1)O2` (stereo not drawn) [Troglitazone], the Renilla luciferase signal is 0.923 (concentration: 0.1 uM), 0.982 (concentration: 1 uM), 0.892 (concentration: 10 uM) and 0.0852 (concentration: 100 uM).

Consider `Cc1nc(-c2ccccn2)ncc1C(=O)Nn1cc(C)c2cc(F)ccc21`, for which the Renilla luciferase signal runs as follows: (concentration: 0.1 uM) 0.941; (concentration: 1 uM) 0.877; (concentration: 10 uM) 1.05; (concentration: 100 uM) 1.02.
